Data on 35 compounds can be found in PubChem BioAssay (NCATS).

Results filed as inconclusive are left out. Entries that show only a call come without a potency. Unmarked numbers belong to inactive results. Active and inactive are the calls of the source. Calls come from the whole dose curve; as a rule, active = well fitted inhibition curve with a large enough effect; inconclusive = small, poorly fitted or top-dose-only effect; inactive = flat fitted curve, though single readings scatter.
Note: nearly all actives have a fitted effect of over 60% in size.
Potency is the fitted concentration of half-maximal effect.

The subject of the first experiment is NIH3T3. As to the kind of experiment: Cytotoxic Profiling of Annotated Libraries Using Quantitative High-Throughput Screening (AID 1296008). The conditions noted are these: Five cell lines viability, CellTiter-Glo ATP luminescence, 48-72 h; max response: hits give low values. Put shortly:
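Cells exposed to compounds for 48 or 72 hr at 37 degrees Celsius. Viability read as ATP-coupled luminescence with CellTiter-Glo after 10 min at room temperature.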
`CC(C)Cc1ccc(CC(=O)O)cc1`: the max response was 2.82%.

Turning to `c1ccc(CC2=NCCN2)cc1`, the max response was -5.64%.

Turning to `CC(C)[N+](C)(C)CC(O)COc1cccc2ccccc12` (stereo unspecified), the max response is -0.944%.

For the compound `CC(C)(C)NCC(O)COc1cccc2c1C[C@H](O)[C@H](O)C2` (stereo partly specified), the max response is -4.22%.

In the case of `OCc1ccccn1`, the max response is -14.5%.

As for `Cc1cc(C)cc(OCC2CNC(=O)O2)c1` (stereo unspecified), the max response was 0.518%.

Turning to `O=[N+]([O-])c1ccc(/C=N\O)o1`, the max response is -18.1%.

Consider `CC(=O)OCC1=C(C(=O)O)N2C(=O)[C@@H](NC(=O)CSc3ccncc3)[C@H]2SC1`, for which the max response was 1.18%.

For `CC(=O)NCCCCCC(=O)O`, the max response is -7.1%.

For the compound `O=C1C(CCS(=O)c2ccccc2)C(=O)N(c2ccccc2)N1c1ccccc1` (stereo unspecified), the max response was -2.37%.

As to `CC(=O)Nc1ccc(OCC(O)CNC(C)C)cc1` (stereo unspecified), the max response was -0.995%.

With `NS(=O)(=O)c1ccc(Cl)c(S(N)(=O)=O)c1`, the max response is -4.55%.

As to `CC[C@H](c1ccc(O)cc1)[C@@H](CC)c1ccc(O)cc1`, the max response is 4.6%.

In the case of `C/C=C/C=N/NC(=O)c1ccncc1`, the max response is -0.451%.

`CCOc1ccccc1C(N)=O`: the outcome was inactive.

For the compound `NCCNc1cccc2ccccc12`, the max response is 0.794%.

For the compound `C[N+]12CCC(CC1)C(OC(=O)C(O)(c1ccccc1)c1ccccc1)C2` (stereo unspecified), the max response is 0.982%.

With `CC1(COc2ccc(CC3SC(=O)NC3=O)cc2)CCCCC1` (stereo unspecified), the outcome was inactive.

Take `CCN1CCN(C(=O)N[C@@H](C(=O)N[C@@H]2C(=O)N3C(C(=O)O)=C(CSc4nnnn4C)CS[C@H]23)c2ccc(O)cc2)C(=O)C1=O`: the max response is -3.36%.

Consider `O=C(O)P(=O)(O)O`, for which the max response was 4.83%.

On to `O=S(c1cc(Cl)cc(Cl)c1O)c1cc(Cl)cc(Cl)c1O`, for which the max response was 1.36%.

Take `C=C1c2cccc(O)c2C(O)=C2C(=O)[C@]3(O)C(O)=C(C(N)=O)C(=O)[C@@H](N(C)C)[C@@H]3[C@@H](O)[C@H]12`: the result was inactive.

Turning to `Nc1ccc(C(=O)NCC(=O)O)cc1`, the max response was -6.17%.

As to `CN1CCN(C2=Nc3ccccc3Sc3ccc(Cl)cc32)CC1`, the max response was -1.36%.

With `C#C[C@]1(O)CC[C@H]2[C@@H]3CCc4cc(OC)ccc4[C@H]3CC[C@@]21C`, the max response is -5.18%.

As to `Cc1cn([C@H]2C[C@H](F)[C@@H](CO)O2)c(=O)[nH]c1=O`, the max response was -16.7%.

Consider `O=C(O)Cc1csc(-c2ccc(Cl)cc2)n1`, for which the max response was 1.14%.

As for `Nc1nc(Cl)nc2c1ncn2[C@@H]1O[C@H](CO)[C@@H](O)[C@@H]1F`, the Potency was 1190 nM (active).

Turning to `CCNC(=O)NCc1cccc(Cl)c1`, the max response was 0.416%.

In a further experiment the test system is HACAT. Description: qHTS assay to identify novel small-molecules to repurpose for Merkel cell carcinoma treatment (AID 1296009). The settings on record: MCC and control cell lines, CellTiter-Glo viability, 72 h; at 44.8 µM (top of the series) unless noted. Put shortly:
(§1)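 CellTiter-Glo luminescence after 72 hr compound exposure at 37 degree celsius gave cell viability. Libraries NPC and MIPE were run as 8- and 11-point dose responses; RLUs normalized to DMSO (negative) and no-cell (cytotoxicity) controls.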
Background: qHTS replaces the single test concentration by a dilution series.
As for `CC(C)(C)NCC(O)COc1cccc2c1C[C@H](O)[C@H](O)C2` (stereo partly specified), the compound was called inactive.

As for `OCc1ccccn1`, the compound was classed as inactive.

With `O=C1C(CCS(=O)c2ccccc2)C(=O)N(c2ccccc2)N1c1ccccc1` (stereo unspecified), the result was inactive.

Regarding `CC(=O)Nc1ccc(OCC(O)CNC(C)C)cc1` (stereo unspecified), the outcome was inactive.

Consider `CC1(COc2ccc(CC3SC(=O)NC3=O)cc2)CCCCC1` (stereo unspecified), for which the outcome was inactive.

For `CN1CCN(CCC(=O)N2c3ccccc3Sc3ccc(C(F)(F)F)cc32)CC1`, the compound was classed as inactive.

Regarding `Cc1cn([C@H]2C[C@H](F)[C@@H](CO)O2)c(=O)[nH]c1=O`, the compound was classed as inactive.

Consider `O=C(Nc1ccc([N+](=O)[O-])cc1)Nc1ccc([N+](=O)[O-])cc1`, for which the compound was called inactive.

In the case of `CC(=O)O[C@]1(C(C)=O)CC[C@H]2[C@@H]3C=C(Cl)C4=CC(=O)CC[C@]4(C)[C@H]3CC[C@@]21C`, the result was inactive.

The next experiment relates to MCC-13. The description is as above. The conditions noted are these: MCC and control cell lines, CellTiter-Glo viability, 72 h; series mostly up to 46 µM. The method in brief: as §1
Background: ATP-based viability assays read luminescence as a measure of living cells.
For the compound `CCCN(CCC)S(=O)(=O)c1ccc(C(=O)O)cc1`, the Potency result is “inactive”.

As to `CC(C)Cc1ccc(CC(=O)O)cc1`, the Potency entry is “inactive”.

Take `c1ccc(CC2=NCCN2)cc1`: the Potency result is “inactive”.

On to `CC(C)[N+](C)(C)CC(O)COc1cccc2ccccc12` (stereo unspecified), for which the Potency result is “inactive”.

As to `CC(C)(C)NCC(O)COc1cccc2c1C[C@H](O)[C@H](O)C2` (stereo partly specified), the Potency result was “inactive”.

For the compound `OCc1ccccn1`, the Potency result was “inactive”.

In the case of `Cc1cc(C)cc(OCC2CNC(=O)O2)c1` (stereo unspecified), the Potency result was “inactive”.

`C[C@H]1O[C@@H](O[C@H]2CC[C@@]3(C)[C@H](CC[C@@H]4[C@@H]3C[C@@H](O)[C@]3(C)[C@@H](C5=CC(=O)OC5)CC[C@]43O)C2)C[C@H](O)[C@@H]1O[C@H]1C[C@H](O)[C@H](O[C@H]2C[C@H](O)[C@H](O[C@@H]3O[C@H](CO)[C@@H](O)[C@H](O)[C@H]3O)[C@@H](C)O2)[C@@H](C)O1`: the Potency is 335 nM (active).

For `O=[N+]([O-])c1ccc(/C=N\O)o1`, the Potency result is “inactive”.

As for `CC(=O)OCC1=C(C(=O)O)N2C(=O)[C@@H](NC(=O)CSc3ccncc3)[C@H]2SC1`, the Potency entry was “inactive”.

`CC(=O)NCCCCCC(=O)O`: the Potency entry is “inactive”.

For `O=C1C(CCS(=O)c2ccccc2)C(=O)N(c2ccccc2)N1c1ccccc1` (stereo unspecified), the Potency entry was “inactive”.

Turning to `CC(=O)Nc1ccc(OCC(O)CNC(C)C)cc1` (stereo unspecified), the Potency result is “inactive”.

Turning to `NS(=O)(=O)c1ccc(Cl)c(S(N)(=O)=O)c1`, the Potency result was “inactive”.

For `CC[C@H](c1ccc(O)cc1)[C@@H](CC)c1ccc(O)cc1`, the Potency entry was “inactive”.

In the case of `C/C=C/C=N/NC(=O)c1ccncc1`, the Potency entry is “inactive”.

For the compound `CCOc1ccccc1C(N)=O`, the Potency result was “inactive”.

Turning to `NCCNc1cccc2ccccc12`, the Potency result is “inactive”.

In the case of `C[N+]12CCC(CC1)C(OC(=O)C(O)(c1ccccc1)c1ccccc1)C2` (stereo unspecified), the Potency entry was “inactive”.

`CC1(COc2ccc(CC3SC(=O)NC3=O)cc2)CCCCC1` (stereo unspecified): the Potency result was “inactive”.

`CCN1CCN(C(=O)N[C@@H](C(=O)N[C@@H]2C(=O)N3C(C(=O)O)=C(CSc4nnnn4C)CS[C@H]23)c2ccc(O)cc2)C(=O)C1=O`: the Potency entry is “inactive”.

For `O=C(O)P(=O)(O)O`, the Potency result was “inactive”.

With `O=S(c1cc(Cl)cc(Cl)c1O)c1cc(Cl)cc(Cl)c1O`, the Potency entry was “inactive”.

Take `CN1CCN(CCC(=O)N2c3ccccc3Sc3ccc(C(F)(F)F)cc32)CC1`: the Potency entry was “inactive”.

With `C=C1c2cccc(O)c2C(O)=C2C(=O)[C@]3(O)C(O)=C(C(N)=O)C(=O)[C@@H](N(C)C)[C@@H]3[C@@H](O)[C@H]12`, the Potency entry is “inactive”.

Turning to `CN1CCN(C2=Nc3ccccc3Sc3ccc(Cl)cc32)CC1`, the Potency entry is “inactive”.

For `C#C[C@]1(O)CC[C@H]2[C@@H]3CCc4cc(OC)ccc4[C@H]3CC[C@@]21C`, the Potency result was “inactive”.

For the compound `Cc1cn([C@H]2C[C@H](F)[C@@H](CO)O2)c(=O)[nH]c1=O`, the Potency result was “inactive”.

Take `O=C(Nc1ccc([N+](=O)[O-])cc1)Nc1ccc([N+](=O)[O-])cc1`: the Potency entry was “inactive”.

As for `O=C(O)Cc1csc(-c2ccc(Cl)cc2)n1`, the Potency entry was “inactive”.

With `COc1cc([C@H]2Oc3cc([C@H]4Oc5cc(O)cc(O)c5C(=O)[C@@H]4O)ccc3O[C@@H]2CO)ccc1O`, the Potency result was “inactive”.

As for `CC(=O)O[C@]1(C(C)=O)CC[C@H]2[C@@H]3C=C(Cl)C4=CC(=O)CC[C@]4(C)[C@H]3CC[C@@]21C`, the Potency result was “inactive”.

For the compound `CCNC(=O)NCc1cccc(Cl)c1`, the Potency entry is “inactive”.
